Experimental data taken from PubChem BioAssay AID425 (Sanford-Burnham Center for Chemical Genomics, 2006).
“And” between values parts separate entries of the source, which are not always exact repeats. Identical values can stand only once. About 190 (0.17%) of roughly 110,000 compounds were called active. No stated cut-off is given here; in the data, active means inhibition above about 50%; inactive means the rest. What follows is part of a selection rich in actives, with near analogues and random picks from the rest. Entries with a potency or affinity are not part of this list.

Target: Dual specificity protein phosphatase 6 (Rattus norvegicus) (UniProt Q64346)
Sequence (Q64346 whole entry, looked up): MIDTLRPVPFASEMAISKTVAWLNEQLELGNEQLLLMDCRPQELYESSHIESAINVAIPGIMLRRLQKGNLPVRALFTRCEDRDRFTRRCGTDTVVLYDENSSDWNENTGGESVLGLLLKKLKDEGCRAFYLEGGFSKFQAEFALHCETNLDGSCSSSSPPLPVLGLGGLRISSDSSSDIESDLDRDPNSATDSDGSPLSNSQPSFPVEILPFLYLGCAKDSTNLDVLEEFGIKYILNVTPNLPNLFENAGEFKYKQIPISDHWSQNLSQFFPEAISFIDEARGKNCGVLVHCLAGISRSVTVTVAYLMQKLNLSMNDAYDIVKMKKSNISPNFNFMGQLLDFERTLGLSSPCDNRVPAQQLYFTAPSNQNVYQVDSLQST
Assay: MKP-3 phosphatase inhibitors, primary screen, biochemical, rat enzyme, in vitro (AID 425);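 further: plate controls were vehicle for no effect and reference inhibitor for full effect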
Settings: recombinant MKP-3 phosphatase activity, fluorescence; at 20 µM; stronger effect = higher value

Row | Structure (SMILES) | inhibition
1 | CC1CCN(C(=O)CSc2nc3c(cnn3-c3ccccc3)c(=O)[nH]2)CC1 | -9.5% (inactive)
2 | CCN1CCOC(c2ccccc2)C(C(=O)OC)C1C(=O)OC (stereo not given) | 49.2% (inactive)
3 | O=c1[nH]c(=O)n(-c2ccccc2Cl)c(O)c1C=C1C=CC=N1 | 3.3% (inactive)
4 | CCc1ccc(S(=O)(=O)Nc2ccc(OC(=O)c3ccc(Cl)cc3)cc2)cc1 | 0.4% (inactive)
5 | COc1ccc(Cn2c3nc4ccccc4nc3c3c(=O)n(Cc4ccco4)cnc32)cc1 | 2.5% (inactive)
6 | O=C(c1ccc(S(=O)(=O)NCC2CCCO2)cc1)N1CCc2ccccc21 (stereo not given) | 8.3% (inactive)
7 | Cc1onc(-c2ccccc2)c1C(=O)NCCNc1c(Cl)cccc1[N+](=O)[O-] | 3.9% (inactive)
8 | CC(C)(C)C(=O)/C=C(\N)c1ccccn1 | -3.7% (inactive)
9 | COc1cccc(C2/C(=C(\O)c3c(C)nc4c(C)cccn34)C(=O)C(=O)N2CCCN(C)C)c1 (stereo not given) | -2.7% (inactive)
10 | Cc1ccc(OCCOc2ccc(C=O)cc2)cc1C | 1.6% (inactive)
11 | COCCn1c(SCC(=O)Nc2cccc(OC)c2)nnc1-c1ccc(Cl)cc1 | -2.5% (inactive)
12 | COc1ccc(Cn2c(C)ccc2C)cc1 | 0.3% (inactive)
13 | COC(=O)c1ccccc1NC(=O)c1ccccc1C | 0.2% (inactive)
14 | O=C(NN=C(C1CC1)C1CC1)c1cc2ccccc2cc1O | 1.9% (inactive)
15 | CC(C)=C1C2CCC1C(C(=O)NCCC1=CCCCC1)C2C(=O)O (stereo not given) | 1.3% (inactive)
16 | CCn1nc(NC(=O)c2ccncc2)c2cc3cc(C)ccc3nc21 | -13.2% (inactive)
17 | O=C1NC(=O)N(c2ccccc2F)C(=O)/C1=C/c1ccc(I)o1 | 12.9% (inactive)
18 | O=C(O)C1Nc2c(cccc2[N+](=O)[O-])C2C=CCC12 (stereo not given) | 79% (active)
19 | O=C(c1oc2ccccc2c1N1CCCCC1)N1CCCCC1 | 2.6% (inactive)
20 | Cc1cc(C)n(C(=O)Nc2ccccc2)n1 | 4.3% (inactive)

Row | Structure (SMILES) | inhibition
21 | COc1cccc(/C=N/n2c(SC)nnc2-c2ccccc2)c1O | -6.8% (inactive)
22 | Cc1cc([N+](=O)[O-])ccc1NCc1ccco1 | 0.4% (inactive)
23 | COc1ccccc1/C=C1\SC(=S)N(Cc2ccco2)C1=O | 0.9% (inactive)
24 | CCOc1ccccc1C=Nc1cc(Cl)cc(Cl)c1 | -0.8% (inactive)
25 | CCOC(=O)Cn1nc(-c2ccccc2)nc1-c1ccccc1 | -8% (inactive)
26 | COc1cc(/C=C2\SC(NC(C)=O)=NC2=O)cc(Br)c1OC | 3.2% (inactive)
27 | CCOc1ccc(CCNc2nc3c(c(=O)n(C)c(=O)n3C)n2CC)cc1OCC | -1% (inactive)
28 | Cc1ccc(/C=N/n2cnnc2)cc1[N+](=O)[O-] | -0.6% (inactive)
29 | CCCc1nc(SCC(=O)c2ccc(OC)cc2)c2c(=O)n(C)c(=O)n(C)c2n1 | -2.4% (inactive)
30 | CN1C(=O)NC(=O)/C(=C/c2ccc(-c3ccc(Cl)cc3)o2)C1=O | 39.8% (inactive)
31 | O=C(Nc1ccc(-c2cn3ccsc3n2)cc1)C1COc2ccccc2O1 (stereo not given) | 2.3% (inactive)
32 | COc1cccc(N2C(=O)/C(=C/c3ccccc3[N+](=O)[O-])SC2=S)c1 | 3% (inactive)
33 | Cc1ccc(C)n1-c1ccc(Cl)c(C(=O)O)c1 | 71.5% (active)
34 | CCOC(=O)N1CCC(N2C(=O)c3ccccc3C2=O)CC1 | 1.8% (inactive)
35 | CC(=O)Nc1ccc(N=Cc2ccc([N+](=O)[O-])s2)cc1 | 1.2% (inactive)
36 | COc1ccc(Cc2nnc(SCC(=O)N3CCN(c4ccccc4)CC3)o2)cc1 | -9.3% (inactive)
37 | O=C(c1ccc(N2CCN(C(=O)c3ccccc3Br)CC2)cc1)c1cccc(F)c1 | 52.2% (active)
38 | O=C(O)c1cc(-c2ccc(/C=N/Nc3ccc([N+](=O)[O-])cn3)o2)ccc1Cl | 7.3% (inactive)
39 | CC(=O)NC1=C(N(C)C)C(=O)c2ccccc2C1=O | 0.7% (inactive)
40 | Cc1ccc(N=C2NC(=O)/C(=C/c3ccc(O)c([N+](=O)[O-])c3)S2)cc1Cl | 82.6% (active)

Row | Structure (SMILES) | inhibition
41 | CCc1ccc(-n2c(C)cc(/C=N/NC(=O)c3cccnc3)c2C)cc1 | 6.1% (inactive)
42 | CC(C)(C)c1cc(Br)ccc1OCC(=O)Nc1ccc2c(c1)OCCO2 | 6.4% (inactive)
43 | CCOc1ccccc1C=Nc1ccc(C(N)=O)cc1 | -2.2% (inactive)
44 | COc1ccc(/C=C2\SC(=O)N(CC(=O)Nc3nccs3)C2=O)cc1OC | 0% (inactive)
45 | Cc1ccc(-c2nc(NC(=O)CSc3nnc4scc(-c5ccccc5)n34)ns2)cc1 | 12.3% (inactive)
46 | Cc1ccc(C2CC(C(F)(F)F)n3nc(C(=O)N(Cc4ccccc4)Cc4ccccc4)cc3N2)cc1 (stereo not given) | 3.9% (inactive)
47 | Cc1c(CCC(=O)O)c(=O)oc2cc(O)ccc12 | 2.4% (inactive)
48 | CC(C)[C@H](NC(=O)Nc1ccc2c(c1)OCCO2)C(=O)O | -0.5% (inactive)
49 | Cc1nc(=O)c(-c2ccccc2)c(C)n1-c1ccc(C(=O)O)c(O)c1 | 3.2% (inactive)
50 | Oc1c(Br)cc(Cl)cc1C=Nc1cccc2nsnc12 | 42.7% (inactive)
51 | CCOC(=O)C1=C(O)CCn2c1nc1ccccc12 | -0.7% (inactive) and -13.2% (inactive)
52 | O=S(=O)(NCCOCCNS(=O)(=O)c1ccccc1)c1ccccc1 | -1.6% (inactive)
53 | O=C(Cn1c(O)c(N=NC(=O)C(=O)Nc2ccc([N+](=O)[O-])cc2)c2ccccc21)Nc1ccccc1 | -0.4% (inactive)
54 | Cc1ccc(NC(=O)COc2ccc(Br)cc2)c(C)c1 | 2.7% (inactive)
55 | O=C(NN=C1CCN(Cc2ccccc2)CC1)c1sc2ccccc2c1Cl | 0.3% (inactive)
56 | Cc1ccccc1C=Nc1ccc(O)cc1 | 112% (active)
57 | COc1ccc(CN2C(=O)C(O)(CC(=O)c3c(C)n[nH]c3C)c3ccccc32)cc1OC (stereo not given) | -1.9% (inactive)
58 | O=C(CCCCC(=O)NCc1cccs1)NCc1cccs1 | -5.6% (inactive)
59 | Cc1ccn2c(-c3csc(Nc4cccc(O)c4)n3)c(C)nc2c1 | 2.7% (inactive)
60 | COc1cccc(N2C(=O)C(=Cc3ccc(OC)cc3OC)C(=O)NC2=S)c1 | 2.6% (inactive)
